Structures are written as SMILES. Compounds without any hit were thinned out: in the full panel of roughly 83,000, 20% have a hit.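 Single-dose data. Exposure time 48 hours. Values below 10 considered active.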 Values without a mark were called inactive. Activity calls are given as the source filed them.

Consider eight compounds from PubChem BioAssay (NCI).

Test in all cases: NCI-60 one-dose screen, 48 h (100 = growth as untreated, 0 = no growth, -100 = all killed)
Holding throughout (settings): 10 µM unless noted

In experiment [1] the test system is NCI-H23 lung.
The subject of experiment [2] is NCI-H226 lung.
Experiment [3] deals with NCI-H322M lung.
The subject of experiment [4] is HOP-62 NSCLC.
In experiment [5] the test system is NCI-H460 lung.
The test system of experiment [6] is HOP-92 NSCLC.
Experiment [7] relates to NCI-H522 lung.
Experiment [8] relates to A549/ATCC NSCLC.
Experiment [9] has as its system 786-0 renal.
In experiment [10] the test system is COLO 205 colon.
Experiment [11] relates to DU-145 prostate.
The subject of experiment [12] is K-562 leukemia.
In experiment [13] the test system is MALME-3M melanoma.
Experiment [14] concerns MDA-MB-231 breast.
The test system of experiment [15] is SF-268 CNS.
For experiment [16], the system named is SF-295 CNS.
In experiment [17] the test system is SF-539 CNS.
Experiment [18] relates to M14 melanoma.
Experiment [19] deals with RXF 393 renal.

For `ClCc1ccc(-c2ccc(Cn3cnc4nc(Cl)nc(Cl)c43)cc2)cc1`, the growth in experiment [1] was 23.6%; in experiment [2], 29.1%; in experiment [3], 56.8%; in [4], 8.06% (active); in experiment [5], 14.3%; in experiment [6], 25.8%. In addition, the growth was -25.2% (active) in experiment [7]; -6.5% (active) in experiment [8]; -14% (active) in experiment [9]; -14.1% (active) in experiment [10]; -50% (active) in [11]; -14.4% (active) in experiment [12]. The growth in experiment [13] is -32.8% (active); in experiment [14], -21.4% (active); in experiment [15], 1.27% (active); in experiment [16], -62.5% (active); in experiment [17], -45% (active); in [18], 13.1%.

On to `Cc1cc(O)c2c(c1)C1OC(=O)CCCCCN1C1=C2C(=O)c2cccc(OC3CC(O)C(O)C(C)O3)c2C1=O` (stereo not given), for which the growth in experiment [1] is 79.8%; in experiment [2], 118%; in [3], 94.7%; in experiment [4], 123%; in experiment [5], 65.3%; in experiment [6], 134%. Moreover, the growth in [7] was 34.1%; in [8] it was 59.9%; in experiment [9], 101%; in experiment [10], 53.3%; in experiment [11], 57.2%; in [12], 28.3%. The growth in experiment [13] was 40.6%; in experiment [14], 32.7%; in experiment [15] it was 90.8%; in [16] it was 93.9%; in experiment [17], 83.5%; in [18], 66.6%.

Regarding `COc1ccc2c(CCCC(c3ccccc3)c3ccccc3)c3[n+](cc2c1OC)CCc1cc2c(cc1-3)OCO2`, the growth in [1] was -30.1% (active); in experiment [2], 2.75% (active); in experiment [3], 16.2%; in experiment [4], -9.19% (active); in [5] it was -53% (active); in experiment [6], -40.6% (active). For the same compound, the growth in [7] is -21% (active); in [8] it was 10.2%; in experiment [9] it was -18.7% (active); in [10] it was -67.8% (active); in experiment [11] it was -13.4% (active); in experiment [12], -15.4% (active). Also, the growth in experiment [13] is -66.7% (active); in experiment [14] it was -63.4% (active); in experiment [15], -58% (active); in experiment [16], -32.2% (active); in experiment [17] it was -38.1% (active); in experiment [18], -67.5% (active).

For `CC(N)C(Cc1ccccc1)c1ccc(Cl)cc1` (stereo not given), the growth was 92.5% in experiment [1]; 89.3% in experiment [2]; 95.5% in [3]; 56.9% in experiment [4]; 90.9% in experiment [5]; 56.5% in experiment [6]. In addition, the growth in experiment [7] is 75.9%; in experiment [8] it was 76.2%; in experiment [9], 81%; in experiment [10], 84.4%; in [11] it was 110%; in experiment [12], 87%. Further, the growth is 103% in experiment [13]; 61.1% in experiment [14]; 92.2% in experiment [15]; 83.5% in [16]; 90.1% in experiment [17]; 82.6% in experiment [18].

As to `CC1(C)NC(=O)c2[nH]c3c(Cl)c(Cl)ccc3c2C1C#N` (stereo not given), the growth is 75.8% in experiment [1]; 53.9% in [2]; 90.5% in experiment [3]; 82.5% in [4]; 88.7% in [5]; 54.3% in experiment [6]. Further, the growth in experiment [7] was 67.8%; in experiment [8] it was 80.1%; in experiment [9] it was 82.6%; in [10], 92.3%; in experiment [11], 92.9%; in experiment [12] it was 69.2%. For the same compound, the growth in [13] is 99.7%; in experiment [14], 91.2%; in [15], 94.8%; in [16], 59.3%; in experiment [17] it was 85.4%; in experiment [18], 106%.

In the case of `C=CC[n+]1c(/C=C2\Sc3ccccc3N2C)sc(-c2ccccc2)c1-c1ccccc1`, the growth is 0.426% (active) in [1]; 10.3% in [2]; 24.2% in [3]; 17.8% in [4]; 8.83% (active) in experiment [5]; -12.5% (active) in [6]. The growth in experiment [7] is -7.57% (active); in experiment [8] it was 14.2%; in [9], 16.8%; in [10], -30.2% (active); in [11], 23.4%; in experiment [12], 7.28% (active). The growth in [13] was 4.72% (active); in experiment [14], 31.4%; in experiment [15] it was 32.9%; in [16], -17.1% (active); in experiment [17], 20.3%; in experiment [18] it was 19.7%.

Take `N#Cc1cc2[nH]c3ccc(OC(F)(F)F)cc3c2oc1=O`: the growth is 83.7% in experiment [1]; 82.4% in [2]; 93.5% in [3]; 56.6% in [4]; 87.6% in experiment [5]; 104% in experiment [6]. Besides, the growth in experiment [7] was 42.4%; in experiment [8], 91.3%; in experiment [9], 93.9%; in experiment [10], 86.8%; in experiment [11] it was 99.4%; in experiment [12], 28.8%. Besides, the growth is 79.6% in [13]; 84.6% in experiment [14]; 76.8% in experiment [19]; 75.5% in experiment [15]; 80.3% in experiment [16]; 90% in [17]. Also, the growth in [18] is 68.4%.

Take `COc1ccc2c(CCc3ccc(Cl)cc3)c3[n+](cc2c1OC)CCc1cc2c(cc1-3)OCO2`: the growth is 26.1% in experiment [1]; 71.4% in experiment [2]; 90.4% in [3]; 75.8% in experiment [4]; 10.6% in experiment [5]; 25% in experiment [6]. Also, the growth is 13.4% in experiment [7]; 50.7% in [8]; 73.4% in [9]; 27.1% in experiment [10]; 67.5% in experiment [11]; 33.5% in experiment [12]. In addition, the growth in experiment [13] was 55.5%; in experiment [14], 66.7%; in experiment [15] it was 49%; in experiment [16], 43.3%; in experiment [17] it was 53.1%; in experiment [18], 37.9%.
